The values that follow come from PubChem BioAssay AID2384 (Southern Research Specialized Biocontainment Screening …, 2010).

The whole screen tested about 2,300 compounds, of which about 1,100 (48%) were called active. How the calls were made is not given here. The set was probably picked from earlier hits. This is one part of the list. Entries with a potency or affinity are not part of this list.

The assay in a line: inhibitors in S. typhi counter-screen strain, dose response, counter-screen for PhoP regulon inhibitor project, fluorescence, 4 h (AID 2384). The note with it: S. typhi GFP reporter counter-screen; series mostly up to 150 µM. In general terms: Counterscreens check selectivity or assay interference.
For the compound `CCNc1nc(N)nc(Oc2ccc(OCCOc3ccc(Cl)cc3Cl)nn2)n1`, the inhibition result is “inactive”.
Regarding `COc1cc(/C=C/C(=O)O)cc2c1OCCO2`, the inhibition entry was “inactive”.
With `CCCC(CCC)C(=O)NCCN1CCOCC1` the entry was “inactive”.
With `CCn1nccc1C(=O)Nc1cc(Cl)cc(Cl)c1` the entry was “inactive”; with `CCOC(=O)/C=C1/N(C)c2ccccc2C1(C)C`, “inactive”; with `O=Cc1ccc(O)cc1O`, “inactive”.
With `CCCOc1ccc(-c2cn3ccccc3n2)cc1` the entry was “inactive”; with `Cc1ccc(-c2noc(CN3CCCCC3)n2)cc1`, “inactive”; with `Cc1ccc2nsnc2c1S(=O)(=O)NCc1ccc2c(c1)OCO2`, “inactive”.
Take `Cc1[nH]nc2c1C(c1ccc(-c3ccccc3C#N)o1)C(C#N)=C(N)O2` (configuration not stated): the inhibition result was “inactive”.
With `COc1ccc(NC(=O)CN(C)S(=O)(=O)c2ccc(Cl)cc2)cc1Cl` the entry was “inactive”; with `O=C(NCc1cccnc1)c1ccc(COc2ccc(Cl)cc2)cc1`, “inactive”.
With `Cn1cc(S(=O)(=O)NCC2CCCO2)c(=O)n(C)c1=O` (configuration not stated) the entry was “inactive”; with `C[C@]1(OC(=O)/C=C/c2ccccc2)C[C@@H](O)[C@]2(O)C=CO[C@@H](O[C@@H]3O[C@H](CO)[C@@H](O)[C@H](O)[C@H]3O)[C@@H]21`, “inactive”; with `CC(=O)c1cccc(NC(=S)NNC(=O)c2ccco2)c1`, “inactive”.
With `O=C(NC(=S)Nc1c(F)cc(F)cc1Br)c1ccc2c(c1)OCCO2` the entry was “inactive”; with `O=C(/C=C/c1ccco1)NC(=S)Nc1cccc(-c2nc3ccccc3o2)c1`, “inactive”; with `O=C(/C=C/c1ccccc1)NNC(=O)c1ccco1`, “inactive”.
Turning to `COc1ccc(C(C(=O)Nc2ccc(C(C)C)cc2)N(Cc2ccco2)C(=O)CC2NC(=O)NC2=O)cc1` (configuration not stated), the inhibition entry was “inactive”.
Then `Nc1nc(=S)c2[nH]cnc2[nH]1`, with “inactive”.
Then `COc1ccc(C2C3=C(CC(C)(C)CC3=O)Nc3cc4c(cc32)OCO4)cc1` (configuration not stated), with “inactive”.
Then `O=C(CSc1ccccc1)N1CCC(N2CCC(C(=O)N3CCCC3)CC2)CC1`, with “inactive”; and `C[C@@H](C(=O)NC1CCCC1)N1C(=O)N2CCc3c([nH]c4ccccc34)[C@@]2(C)C1=O`, with “inactive”; and `CCOC(=O)c1cccc(NC(=O)C2CCC(CNc3c(N4CCOCC4)c(=O)c3=O)CC2)c1` (configuration not stated), with “inactive”.
`O=C(C[n+]1cn(C(F)F)c2ccccc21)c1ccc(Br)cc1`: the inhibition entry is “inactive”.
With `CCc1ccc(C(=O)CC2(O)C(=O)N(CN3CCOCC3)c3ccccc32)cc1` (configuration not stated) the entry was “inactive”.
With `O=C(c1cccs1)N1CCC(N2CCN(c3ccccc3)CC2)CC1` the entry was “inactive”.
For `CC(=O)C1=C(O)C(=O)N(CCN2CCOCC2)C1c1ccccc1` (configuration not stated), the inhibition entry is “inactive”.
For `CCN1CCN(c2cc(C)c3cc(NC(=S)N4CCN(c5ccccc5F)CC4)ccc3n2)CC1`, the inhibition result was “inactive”.
Then `COc1ccc(C(=O)N2CCN(C(=O)Cc3ccccc3)CC2)cc1OC`, with “inactive”.
`CCN1CCN(C2=C(NS(=O)(=O)c3ccc(Br)cc3)C(=O)c3ccccc3C2=O)CC1`: the inhibition entry is “inactive”.
With `Cn1c(=NC(=O)COc2ccccc2)sc2cccc(F)c21` the entry was “inactive”; with `Cc1cc(NC(=O)/C=C/C(=O)N(c2ccccc2C)C(C(=O)NC2CCCC2)c2ccc(F)cc2)no1` (configuration not stated), “inactive”; with `CC(=O)c1c(N2CCN(c3cccc(Cl)c3)CC2)nc(=S)n(-c2ccccc2)c1C`, “inactive”.
With `CCc1cccc(NC(=O)CSC2=NS(=O)(=O)c3ccccc32)c1` the entry was “inactive”.
With `CCOC(=O)c1ccc(NC(=O)CSC(=S)N2CCOCC2)cc1` the entry was “inactive”.
`Cc1cnc(C(=O)OCC(=O)Nc2cccc(Cl)c2)cn1`: the inhibition result is “inactive”.
With `O=C(Cc1ccccc1)NCC(=O)Nc1cccc(Cl)c1` the entry was “inactive”.
With `Cc1ccc(NC(=O)c2cc(NC(=O)CCCC(=O)O)ccc2Cl)cc1Cl` the entry was “inactive”.
Then `NC(=O)SCC(=O)Nc1ccc(Cl)c(Cl)c1`, with “inactive”.
Take `O=C(COc1ccc(Cl)cc1)Nc1cccc(-c2ccc3nncn3n2)c1`: the inhibition result was “inactive”.
Then `O=C(Nc1ccc(Cl)cc1)N1CCOC12CCC1(CC2)OCCO1`, with “inactive”.
With `O=C(Cn1nc(Cc2ccncc2)c2ccccc2c1=O)Nc1cccnc1Cl`, the inhibition result was “inactive”.
As for `CCCN(C(=O)CSc1nc2ccccc2n1CC)C1CCS(=O)(=O)C1` (configuration not stated), the inhibition entry was “inactive”.
With `O=C(Nc1ccc2c(c1)OCCO2)C1CCCN1C(=O)Nc1ccc(F)cc1` (configuration not stated) the entry was “inactive”.
Then `c1cnc2nc(-c3ccc4c(c3)OCO4)cn2c1`, with “inactive”; and `Clc1ccc(Cn2cccc2C2=NCCO2)cc1`, with “inactive”; and `COc1ccc(-c2nnc(SC(C)C(=O)Nc3nccs3)n2Cc2ccccc2)cc1OC` (configuration not stated), with “inactive”.
Take `CN(C)C(=O)CSc1nnc(Cc2ccc([N+](=O)[O-])cc2)o1`: the inhibition result is “inactive”.
`COc1ccc(N(CC(=O)N2c3ccccc3CC2C)S(=O)(=O)c2c(C)noc2C)cc1` (configuration not stated): the inhibition result is “inactive”.
Then `O=C(N/N=C/c1ccc(O)cc1O)C(=O)N/N=C/c1ccc(O)cc1O`, with “inactive”; and `Cc1oc(/N=C/c2ccc(O)cc2O)c(C#N)c1C`, with “inactive”; and `Cc1ccc(/C=N/NC(=O)Cc2cccn2C)cc1`, with “inactive”.
Then `Cc1cc(Cl)ccc1OCC(=O)N/N=C/c1ccncc1`, with “inactive”.
With `CCOC(=O)c1[nH]c2ccc(Cl)cc2c1NC(=O)c1nonc1C`, the inhibition entry was “inactive”.
In the case of `O=C(N/N=C/c1ccc(N2CCOCC2)cc1)c1ccc(O)cc1`, the inhibition result is “inactive”.
With `CN(CC(=O)Nc1ccc(F)c(F)c1F)c1cnccn1` the entry was “inactive”; with `C[C@@H](NC(=O)[C@@H]1Cc2ccccc2CN1)C(=O)NCC1CCCO1` (some centres not stated), “inactive”.
In the case of `CCCOc1ccc(C2C(C(=O)c3ccc(C)o3)=C(O)C(=O)N2CCCn2ccnc2)cc1` (configuration not stated), the inhibition entry was “inactive”.
With `C=CCNc1nc(-c2ccccc2)nc(-n2ccnc2)n1` the entry was “inactive”; with `c1ccc2c(c1)CCN(c1nc3ccccc3n3cnnc13)C2`, “inactive”.
Then `CC1(NC(=O)NCCCCCCNC(=O)NC2(C)CCS(=O)(=O)C2)CCS(=O)(=O)C1` (configuration not stated), with “inactive”; and `O=c1c2ccccc2[nH]c2ccc(F)cc12`, with “inactive”; and `O=c1[nH]n(-c2ccccc2)c(=O)c2ccccc12`, with “inactive”.
With `COc1ccc(N=Cc2c(O)n(CC3CCCO3)c(=O)[nH]c2=O)cc1` (configuration not stated) the entry was “inactive”.
On to `Cc1cccc(N2CCN(C(=O)C3CCN(c4nnc(-n5cccc5)s4)CC3)CC2C)c1` (configuration not stated), for which the inhibition entry is “inactive”.
With `Cc1nn(C)c(C)c1NC(=O)c1ccc(S(=O)(=O)N(C)C)cc1` the entry was “inactive”.
In the case of `COc1ccccc1Nc1cc(C(=O)NCc2cccnc2)c2ccccc2n1`, the inhibition entry was “inactive”.
With `CC(C)(C)Nc1c2ccccc2nc2ccccc12` the entry was “inactive”; with `Cc1cc(-c2nc3ccccc3o2)c2ccccc2n1`, “inactive”.
`CC(=O)c1sc2nc(=O)c(C)nn2c1C`: the inhibition result is “inactive”.
Then `CCOC(=O)C(CC)Sc1ccc2nnc(-c3cccnc3)n2n1` (configuration not stated), with “inactive”; and `COC(=O)c1cc2oc(C)cc2n1CC(=O)Nc1ccc(C)c(C)c1`, with “inactive”.
Then `Cc1onc(-c2ccccc2Cl)c1C(=O)NNC(=O)C1CCN(Cc2ccccc2)CC1`, with “inactive”.
Then `CCn1c(-c2cccc(Br)c2)n[nH]c1=S`, with “inactive”; and `CCCNC(=O)C1CCN(c2ccc(S(=O)(=O)N3CCOCC3)cc2Cl)CC1`, with “inactive”.
With `COC(=O)CNC(=O)c1ccc(=O)oc1`, the inhibition result is “inactive”.
With `COc1ccc(Cl)cc1N(C)C(=O)CCNC(=O)Cn1cnc2ccccc2c1=O`, the inhibition result is “inactive”.
On to `O=C(NCC1CC1)Nc1cccs1`, for which the inhibition result was “inactive”.
Then `Oc1ccc(-c2nc3ncccn3c2Nc2ccc3c(c2)OCCO3)cc1`, with “inactive”; and `COc1ccccc1NC(=O)CN1CCN(c2ccccc2)CC1`, with “inactive”.
Then `COc1ccccc1NC(=O)Cn1cnc2c(nnn2-c2ccc(C)cc2)c1=O`, with “inactive”; and `COc1ccc2nc(NC(=O)Nc3ccccc3)sc2c1`, with “inactive”.
Then `CCN(CC)CCN(C(=O)c1cccc([N+](=O)[O-])c1)c1nc2ccc(OC)cc2s1`, with “inactive”; and `O=C(N/N=C/c1ccc(-c2ccc(Br)cc2)o1)c1ccc2c(c1)OCO2`, with “inactive”.
Consider `Cc1nc(C)c(-c2ccc(SCc3ccccc3C)nn2)s1`, for which the inhibition result is “inactive”.
For `CCCC(=NCc1ccccc1)C1=C(O)C(C(=O)OC)C(C)(C)CC1=O` (configuration not stated), the inhibition result was “inactive”.
With `Cc1noc(C)c1CCC(=O)N1CCCC(CCC(=O)NCc2ccc(F)c(F)c2)C1` (configuration not stated) the entry was “inactive”; with `CC(C)CNC(CC(=O)O)c1ccccc1` (configuration not stated), “inactive”; with `CCc1c(C)n([O-])c2c([n+]1=O)CCCCC2`, “inactive”.
Then `COCc1cc(=O)n2[nH]c(C)nc2n1`, with “inactive”; and `O=C(CC1(O)C(=O)Nc2ccc(Br)cc21)c1ccc2c(c1)OCO2` (configuration not stated), with “inactive”.
With `O=C(CN1C2=NCCN2c2ccccc21)c1ccco1`, the inhibition result was “inactive”.
With `COc1ccc(NS(=O)(=O)c2cc(NC(=O)c3ccc(C)s3)ccc2N2CCOCC2)cc1` the entry was “inactive”; with `CCOc1ccc(-c2c[n+]3c(n2-c2ccccc2)CCCCC3)cc1`, “inactive”.
Then `COc1ccc(C2C(C#N)=C(N)Oc3n[nH]c(C)c32)cc1CSc1ccccn1` (configuration not stated), with “inactive”; and `CCCCc1cc(=O)oc2cc(C)c(CN3CCCC3)c(O)c12`, with “inactive”.
Then `CC(C)c1ccc2oc(=O)cc(CN3CCN(c4ccc(F)cc4)CC3)c2c1`, with “inactive”; and `CCN(CC)CCOC(=O)c1ccc(N/C=C(/C#N)c2nc(-c3ccc(OC)c(OC)c3)cs2)cc1`, with “inactive”; and `O=C(CSC1=NCCS1)Nc1nc2c(s1)CCCC2`, with “inactive”.
In the case of `CC(=O)Nc1cc(-c2ccc(Cl)cc2)[nH]n1`, the inhibition result was “inactive”.
Then `O=C(CSc1cccc2cccnc12)Nc1ccc(S(=O)(=O)N2CCOCC2)cc1`, with “inactive”; and `CC(=O)c1c(C)nc(-c2cccc([N+](=O)[O-])c2)n1O`, with “inactive”; and `Cc1ccc(C(=O)NCC(=O)NCCc2ccc(S(N)(=O)=O)cc2)s1`, with “inactive”.
Turning to `N#Cc1nc(COc2ccc(Br)cc2)oc1NCCCn1ccnc1`, the inhibition result is “inactive”.
With `O=C1CCCN1c1ccc(CNS(=O)(=O)c2ccc(F)cc2)cc1` the entry was “inactive”; with `COc1cccc(-c2nc(CS(=O)CC(=O)NCCCOC(C)C)c(C)o2)c1` (configuration not stated), “inactive”; with `COc1ccccc1C(=O)Nc1nnc(-c2ccc(Cl)cc2)o1`, “inactive”.
As to `COc1ccc(S(=O)(=O)NCCSCc2ccco2)cc1Cl`, the inhibition entry was “inactive”.
Then `O=C(N/N=C\c1c[nH]c2ccccc12)c1ccc(O)cc1`, with “inactive”; and `COc1cc(C(=O)N/N=C/c2coc3ccccc3c2=O)cc(OC)c1OC`, with “inactive”.
With `Cn1c(N/N=C/c2c[nH]c3ccccc23)nc2ccccc21` the entry was “inactive”.

In general, inhibition refers to the share of the control response that was lost under treatment.
